The list is not random: actives were taken first. Their share in the collection is about 11%.
HPGD block – qHTS Assay for Inhibitors of HPGD (15-Hydroxyprostaglandin Dehydrogenase) | hit rate 4.3% among 150,000 | purified HPGD, NADH fluorescence kinetic, PGE2 substrate | AID 894, 2007 | Potency, µM, for the others: at the highest dose activity change, negative = inhibition, hits mostly inhibitors | 15-hydroxyprostaglandin dehydrogenase [NAD(+)] (Homo sapiens), P15428; active means well fitted inhibition curve with a large enough effect, not every such curve was filed as active; inconclusive means small, poorly fitted or top-dose-only effect, or another doubt; inactive means no such curve, though single readings can be large or run the other way; further: potency means the concentration at half of the fitted maximal effect
Target sequence (P15428 whole entry, looked up): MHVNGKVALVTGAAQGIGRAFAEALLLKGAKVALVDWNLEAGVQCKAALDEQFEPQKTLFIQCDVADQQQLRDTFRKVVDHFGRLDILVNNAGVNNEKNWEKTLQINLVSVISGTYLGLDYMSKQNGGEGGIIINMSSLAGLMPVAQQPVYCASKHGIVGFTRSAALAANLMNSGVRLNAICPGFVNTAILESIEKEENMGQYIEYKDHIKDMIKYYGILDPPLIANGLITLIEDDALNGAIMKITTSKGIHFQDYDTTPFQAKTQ
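NADH formation kinetics: reaction with 30 uM PGE2 and 1 mM NAD+ (final), 20 nM enzyme, Tris-HCl pH 8 with Tween 20, after 15 min compound preincubation at room temperature. Fluorescence change, last versus first of five reads.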
NPSR antagonist – qHTS Assay for Antagonists of the Neuropeptide S Receptor: cAMP Signal Transduction; hit rate 1% among 220,000; Potency, µM (titrated, usually from 38.3 µM), without a hit: top-dose activity change, negative = inhibition, usual class: inhibitors; AID 1461, 2008; CHO-NPSR cells, cAMP TR-FRET, antagonist mode; further: potency means the concentration at half of the fitted maximal effect; nearly all actives have a fitted effect of over 50% in size
Target sequence (Q6W5P4 whole entry, looked up): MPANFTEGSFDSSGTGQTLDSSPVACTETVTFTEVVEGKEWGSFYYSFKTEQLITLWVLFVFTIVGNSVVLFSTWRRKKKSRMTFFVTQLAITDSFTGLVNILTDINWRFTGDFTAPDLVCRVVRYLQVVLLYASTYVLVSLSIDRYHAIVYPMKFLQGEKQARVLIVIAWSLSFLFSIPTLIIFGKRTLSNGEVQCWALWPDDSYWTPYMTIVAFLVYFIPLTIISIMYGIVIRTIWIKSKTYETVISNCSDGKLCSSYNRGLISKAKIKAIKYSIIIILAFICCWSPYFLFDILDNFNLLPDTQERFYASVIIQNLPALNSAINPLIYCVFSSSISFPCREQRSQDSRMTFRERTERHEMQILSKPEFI
IMPase inh – qHTS Assay for Identifying the Cell-Membrane Permeable IMPase Inhibitors. CHO-M1 cells, IP1 accumulation, HTRF TR-FRET ratio. 120,000 tested, under 10 active. inhibition (IP1 accumulation), % at 46.1 µM; active means well fitted curve in the direction sought with a large enough effect in the signal ratio, not every such curve was filed as active; inconclusive means small, poorly fitted or top-dose-only effect, or a change in a side signal; inactive means no such curve, though single readings can be large or run the other way; the % refers to the signal ratio;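 further: cells stimulated with carbachol in lithium chloride buffer; plate controls were DMSO basal wells for no effect and reference inhibitor wells for full effect; higher means more IMPase inhibition seen as more IP1 and lower FRET ratio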
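Carbachol-driven Gq signalling in CHO-M1 cells (2000/well) generates IP1. Compounds that block IMPase raise IP1 and so reduce the FRET signal from Eu-anti-IP1 and d2-IP1 after a 10 min room-temperature lysis.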
IMPase Li cell – qHTS Assay for Identifying the Cell-Membrane Permeable IMPase Inhibitors: Potentiation with Lithium | CHO-M1 cells, IP1 TR-FRET (IP-One), carbachol + lithium | Potency, µM (highest dose often 59.4 µM), for inactives: at the highest dose activity, negative = IMPase inhibition, actives largely listed as inhibitors | hit rate 0.35% among 210,000 | AID 1457, 2008;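 further: IP1 builds up when IMPase is blocked and the TR-FRET signal falls; potency means the concentration at half of the fitted maximal effect; plate controls were basal vehicle for no effect and high inhibitor control for full effect; nearly all actives have a fitted effect of over 50% in size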
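CHO cells stably expressing M1 receptor (2000/well, cultured 16–30 h) treated 30 min at 37C with compound plus low lithium. Cytosolic IP1 by TR-FRET (665/620 ratio and 620 channel) after 10 min lysis; AC50 by Hill fit.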
ALDH1A1 inh – qHTS Assay for Inhibitors of Aldehyde Dehydrogenase 1 (ALDH1A1); Purified ALDH1A1, NADH fluorescence, propionaldehyde substrate; AID 1030, 2008; hit rate 7.3% among 220,000; Potency, µM (titrated, usually from 75.3 µM), for the others: at the top dose activity, negative = inhibition, actives largely listed as inhibitors; active means well fitted inhibition curve with a large enough effect, not every such curve was filed as active; inconclusive means small, poorly fitted or top-dose-only effect, or another doubt; inactive means no such curve, though single readings can be large or run the other way;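 further: potency means the concentration at half of the fitted maximal effect; plate controls were no enzyme wells and a reference inhibitor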
PNC assembly inh – High Content Assay for Compounds that inhibit the Assembly of the Perinucleolar Compartment. PC3M PTB-GFP, PNC prevalence imaging, 16 h; active compounds read low. activity change (PNC), negative = inhibition, % at 10 µM. hit rate 3.1% among 140,000. AID 2417, 2010;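 active means readout at or below -70, meaning at least 70% loss of cells showing the perinucleolar compartment, a nuclear body marking cancer cells; inconclusive means readout between -30 and a set limit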;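 further: plate controls were DMSO wells for no effect and camptothecin positive control wells for full effect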
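Compounds are pinned in duplicate onto adhered PC3M cells stably expressing GFP-tagged PTB and incubated 16 h at 37 C. Cells are then fixed, nuclei stained with Hoechst, and PNC-positive cells counted.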
Starred values were filed as active, the others as inactive; ? = inconclusive; . = no result given; [ ] = remark or other dose. Unless noted, the call rests on the fitted dose curve; in most records, active means well fitted curve in the direction sought with a large enough effect; inconclusive means small, poorly fitted or top-dose-only effect, or another doubt; inactive means no such curve, though single readings can be large; an effect the other way counts as inactive or inconclusive. Unless noted, on the % scale 0 is the no-effect control and ±100 the full control effect.

SMILES	HPGD block	NPSR antagonist	IMPase inh	IMPase Li cell	ALDH1A1 inh	PNC assembly inh
COC(=O)c1ccccc1OS(=O)(=O)N(C)C	.	10%	.	-3%	-4%	.
Clc1ccc(CSc2nnc(CN3CCOCC3)n2-c2ccccc2)cc1Cl	-4%	-20%[46.1 µM]	-2	5%[38.3 µM]	18µM*	18
Cc1c(Cl)cccc1NC(=O)Cn1cccc1	18µM*	-2%[46.1 µM]	5	-15%[38.3 µM]	8%	0
CC(=O)c1ccc(N2CCN(c3ccc(S(=O)(=O)NCCN(C)C)cc3[N+](=O)[O-])CC2)cc1	.	1%	.	.	.	.
COc1cc(NC(=O)c2ccc(COCC(F)(F)F)cc2)cc(OC)c1OC	-3%	-11%[46.1 µM]	-3	7%[38.3 µM]	5%	-16
COC(=O)c1ccccc1NC(=O)CN(c1ccc(Cl)cc1)S(=O)(=O)c1ccc(OC)cc1	.	.	-1	.	.	.
CC(C)c1ccc(NC(=S)Nc2ccc(OC(F)(F)F)cc2)cc1	.	13%	.	0%	?	.
Cc1cc(C)c(NC(=O)C(C)OC(=O)c2cc(Br)c(Br)s2)c(C)c1 (stereo not drawn)	-12%	-33%	.	-14%	12%	76
O=C(Nc1sc2c(c1C(=O)NCc1ccco1)CCCC2)c1ccc2c(c1)OCO2	?	-4%[46.1 µM]	3	4%	?	?
Cc1ccc(NC2SC(=O)N(Cc3cccc(C(=O)O)c3)C2=O)c(C)c1 (stereo not drawn)	.	8%	.	.	.	.
CCOc1ccc(N/C(C)=C\C(=O)c2ccc3c(c2)OCCO3)cc1	.	19%	.	22%	13µM*	.
CCCC1=Nc2cc(C(=O)NCCc3ccc(OCC)cc3)ccc2Sc2ccccc21	.	.	9	.	.	.
CC(=O)Nc1ccc(Cl)c(C(N)=O)c1	-1%	2%[46.1 µM]	8	24%[38.3 µM]	5%	20
Cc1ccc(Nc2c([N+](=O)[O-])c(=O)n(C)c3ccccc23)cc1C	-11%	-18%[46.1 µM]	12	19%	8.9µM*	4
Cc1ccc(OCCn2c(=S)[nH]c3c(N)ncnc32)cc1	.	-17%	.	9%	7.9µM*	.
CCOC(=O)c1c(NS(=O)(=O)c2cccc(OC)c2)sc2c1CCC2	35µM*	?	15	20%[38.3 µM]	10µM*	?
O=C1CC2C(CC(OC(=O)c3ccc(-c4ccccc4)cc3)C2CO)O1 (stereo not drawn)	-16%	-19%[46.1 µM]	1	32%[38.3 µM]	0%	-17
O=C1C(Cl)=C(NCCCN2CCOCC2)C(=O)N1CCc1ccccc1	-21%	-9%[46.1 µM]	-15	31%[38.3 µM]	7.9µM*	18
CS(=O)(=O)N1CCC2(CCN(C(=O)Nc3cccc(F)c3)CC2)CC1	0%	.	.	0%	40%	.
Nn1c(Cc2cccc3ccccc23)nnc1SCc1c(Cl)cccc1Cl	7.9µM*	-20%	.	16%	?	-10
COc1cccc(SCC(=O)N2CCN(c3ccccc3)CC2)c1	.	-7%	.	.	.	.
CCOC(=O)c1sc(N(Cc2ccccc2)C(=O)COC(=O)c2ccc(O)cc2)nc1C	?	?	.	6%	14µM*	?
COc1ccc(Oc2ncc3ncc(=O)n(Cc4ccc(F)cc4)c3n2)cc1	32µM*	.	.	1%	?	.
O=C(CN1CCc2ccccc21)NC(=O)NCc1ccccc1	.	1%	.	18%	7.1µM*	.
COc1cnn(-c2ccccc2)c(=O)c1N(C)C	-3%	-3%[46.1 µM]	3	14%[38.3 µM]	-3%	15
SMILES	HPGD block	NPSR antagonist	IMPase inh	IMPase Li cell	ALDH1A1 inh	PNC assembly inh
CNC(=O)c1nnsc1S(=O)(=O)c1ccc(Cl)cc1	.	?	.	26%	2µM*	.
O=C1CC(N2CCN(c3ccc(S(=O)(=O)N4CCOCC4)cc3)CC2)C(=O)N1Cc1ccccc1 (stereo not drawn)	-3%	-2%[46.1 µM]	-1	12%[38.3 µM]	-7%	?
C/C(=N\Nc1nnc(-c2ccccc2)c(-c2ccccc2)n1)c1cccc([N+](=O)[O-])c1	6.3µM*	?	9	21%[38.3 µM]	?	6
O=C(CSC1=NC2(CCCCCC2)N=C1c1ccccc1)Nc1ccc2c(c1)OCCO2	-14%	-35%	.	18%	22µM*	-119*
COc1ccc(S(=O)(=O)NCCSCc2ccco2)cc1	-16%	-18%[46.1 µM]	-11	15%[38.3 µM]	2.8µM*	?
C(=C\c1ccco1)/C=N/n1cnnc1	32µM*	-4%[46.1 µM]	-3	15%[38.3 µM]	3.2µM*	?
COc1ccc2nc(NC(=O)CSc3nc(C)cc(=O)[nH]3)sc2c1	28µM*	-11%[46.1 µM]	5	32%[38.3 µM]	?	-7
Cc1ccc(NC(=S)c2nc3ccccc3s2)cc1	-9%	-11%[46.1 µM]	2	-6%[38.3 µM]	2%	19
COc1ccc(NS(=O)(=O)c2ccc(N3CCOCC3)c(NC(=O)c3ccc(OC)cc3)c2)cc1	-6%	-12%	.	10%	9%	?
CCC(OC(=O)c1ccco1)C(=O)NCc1ccc(C)cc1 (stereo not drawn)	28µM*	-6%[46.1 µM]	4	-2%[38.3 µM]	-3%	36
O=c1c2c(nc3nc(NCc4ccc(Cl)cc4)[nH]n13)CCC2	.	3%	.	-7%	11%	.
O=C(CSc1ncn[nH]1)NC1CC2CCC1C2 (stereo not drawn)	16µM*	-6%[46.1 µM]	-5	16%[38.3 µM]	?	32
Cc1ccc(C(=O)CCNc2ccc(F)c(Cl)c2)o1	-8%	-16%[46.1 µM]	1	-3%[38.3 µM]	14µM*	-4
Cc1nn(-c2ncc(C(F)(F)F)cc2Cl)c(=O)n1-c1ccc(F)cc1	.	6%	.	-7%	13%	.
Cc1ccc(S(=O)(=O)N(C)C)cc1NC(=S)NC(=O)C12CC3CC(CC(C3)C1)C2	-5%	-55%	.	5%	?	?
Cc1ccc(NC(=O)CNC(=O)c2ccccc2F)cc1Cl	-6%	-6%[46.1 µM]	-5	-3%	4%	?
CCCCn1c(SC(C)C(N)=O)nc2cc(C(=O)OC)ccc2c1=O (stereo not drawn)	-15%	-23%[46.1 µM]	3	-24%[38.3 µM]	0.6µM*	-1
COc1ccc(Nc2nc3ccc(C)cn3c(=O)c2/C=N/O)cc1	.	-25%	.	11%	2%	.
CCOc1cc(/C=C/C(=O)O)ccc1OCc1ccccc1	.	-27%	.	12%	1%	.
Cc1ccc2[nH]c3c(c2c1)CN(C(=O)CN1CCCCC1)CC3	.	4%	.	.	.	.
CC/C(=N/Nc1ccccc1Cl)c1cnnc(-c2ccccc2)n1	-13%	-12%[46.1 µM]	-8	5%	2%	290

Assay outcomes from PubChem BioAssay.
